Data as given in PubChem BioAssay (EPA / NIEHS).
Calls of active or inactive are those of the source. Rule for the calls: active = hit-call score of the fitted dose curve at least 0.9, where 1 is the maximum; inactive = score below 0.9.

Tests used:
[1] = BSK_hDFCGF_SRB: Viability Assessment in the BioMAP Diversity Plus: hDFCGF Assay (AID 2283061); conditions: primary human foreskin fibroblasts;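 note: cells exposed to compound for 24 h before the read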
Outline: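 Cells were dosed with test chemical, cultured 24 h, fixed with 10% TCA, then stained with 0.1% SRB and read at 560 nm. The fibroblasts were human foreskin primary cells, and DMSO served as baseline.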

[2] = read-out: TIMP metallopeptidase inhibitor 1 (TIMP1), TIMP1 (gene 7076); test: BSK_hDFCGF_TIMP1: BioMAP Diversity Plus: hDFCGF Assay for TIMP metallopeptidase inhibitor 1 (TIMP1) Biomarker Activity (AID 2283062); conditions: primary human foreskin fibroblasts; actives raise or lower the signal
Outline: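 Fibroblasts from human foreskin are treated with test chemical and harvested at 24 h. TIMP-1 is quantified by ELISA, and gain or loss of signal is scored against DMSO.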

[3] = read-out: Monokine induced gamma interferon (MIG), CXCL9 (gene 4283); test: BSK_hDFCGF_MIG: BioMAP Diversity Plus: hDFCGF Assay for Monokine induced gamma interferon (MIG) Biomarker Activity (AID 2283063); conditions: primary human foreskin fibroblasts; actives raise or lower the signal
Outline: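 MIG signal, determined by ELISA, reflects 24 h chemical exposure of human skin primary fibroblasts. DMSO serves as negative control and baseline.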

[4] = read-out: Matrix Metallopeptidase 1 (MMP1), MMP1 (gene 4312); test: BSK_hDFCGF_MMP1: BioMAP Diversity Plus: hDFCGF Assay for Matrix Metallopeptidase 1 (MMP1) Biomarker Activity (AID 2283064); conditions: primary human foreskin fibroblasts; actives raise or lower the signal
Outline: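 ELISA read-out of MMP1 from human foreskin fibroblasts (primary skin cells), 24 h post-dose. Gain or loss of signal was fitted bidirectionally versus DMSO negative control; cytotoxicity was checked by SRB in parallel cultures.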

[5] = read-out: Vascular cell adhesion molecule 1 (VCAM1), VCAM1 (gene 7412); test: BSK_hDFCGF_VCAM1: BioMAP Diversity Plus: hDFCGF Assay for Vascular cell adhesion molecule 1 (VCAM1) Biomarker Activity (AID 2283065); conditions: primary human foreskin fibroblasts; actives raise or lower the signal;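 for AC50: VCAM-1 protein level quantified by ELISA after 24 h chemical exposure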
Outline: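 Cells are dosed, cultured for 24 h, then VCAM-1 is quantified by ELISA; signal increases and decreases are both fitted relative to DMSO.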

[6] = read-out: Intercellular Adhesion Molecule 1 (ICAM1), ICAM1 (gene 3383); test: BSK_KF3CT_ICAM1: BioMAP Diversity Plus: KF3CT Assay for Intercellular Adhesion Molecule 1 (ICAM1) Biomarker Activity (AID 2283067); conditions: primary human keratinocytes with fibroblasts; actives raise or lower the signal
Outline: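 Dose the keratinocyte/fibroblast co-culture, wait 24 h, measure ICAM-1 by ELISA, then fit increases or decreases against DMSO. Cytotoxicity is checked in parallel cultures by SRB total-protein staining.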

[7] = read-out: Interferon-gamma inducible Protein 10 (IP10), CXCL10 (gene 3627); test: BSK_KF3CT_IP10: BioMAP Diversity Plus: KF3CT Assay for Interferon-gamma inducible Protein 10 (IP10) Biomarker Activity (AID 2283068); conditions: primary human keratinocytes with fibroblasts; actives raise or lower the signal
Outline: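 KF3CT co-culture (keratinocytes + foreskin fibroblasts), 24 h compound, IP-10 by ELISA; bidirectional fit vs DMSO baseline.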

[8] = BSK_KF3CT_SRB: Viability Assessment in the BioMAP Diversity Plus: KF3CT Assay (AID 2283069); conditions: primary human keratinocytes with fibroblasts;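 note: total protein by sulforhodamine B staining as a cytotoxicity measure; read 24 h after compound addition; fitted for both signal gain and loss against DMSO baseline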
Outline: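 SRB read-out at 560 nm (0.1% stain, TCA-fixed cells) gauges overt cytotoxicity in a human skin keratinocyte–fibroblast co-culture 24 h post-dosing. Signal change was fitted bidirectionally relative to DMSO control.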

[9] = read-out: Interleukin-1 alpha (IL1a), IL1A (gene 3552); test: BSK_KF3CT_IL1a: BioMAP Diversity Plus: KF3CT Assay for Interleukin-1 alpha (IL1a) Biomarker Activity (AID 2283070); conditions: primary human keratinocytes with fibroblasts; actives raise or lower the signal
Outline: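 Primary skin co-culture (keratinocytes, foreskin fibroblasts), 24 h exposure; ELISA for IL-1a; bidirectional curve fit vs DMSO.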

[10] = read-out: Plasminogen activator inhibitor-1 (PAI1), SERPINE1 (gene 5054); test: BSK_hDFCGF_PAI1: BioMAP Diversity Plus: hDFCGF Assay for Plasminogen activator inhibitor-1 (PAI1) Biomarker Activity (AID 2283066); conditions: primary human foreskin fibroblasts; actives raise or lower the signal
Outline: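 Fibroblasts from human foreskin were treated with test chemical. After 24 h, PAI-1 was measured by ELISA. Activity was fitted in both directions relative to DMSO.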

Measured: AC50

NC(=O)c1nc(-c2cccc(-c3cc(F)ccc3OCC(F)(F)C(F)(F)F)c2)n[nH]1
active: [1] 36.4 µM | [2] 35.5 µM | [3] 35 µM | [4] 39.5 µM | [5] 35.1 µM | [6] 35.2 µM | [7] 39.3 µM | [8] 37 µM | [9] 41.2 µM

CCCCCCCCCC(=O)O
not listed: [10]
inactive: all other assays above

Cc1ccc2oc(CN(Cc3ccccc3)C(=O)Nc3c(F)cc(F)cc3F)c(-c3ccc(Cl)cc3)c2c1
active: [10] 0.999 µM
inactive: all other assays above

CC(C)(C)c1csc(-c2cc3cc(OCc4ccccc4CC(=O)O)ccc3o2)n1
active: [1] 17.2 µM | [2] 15.5 µM | [3] 15.2 µM | [4] 14.5 µM | [5] 10.1 µM | [10] 11.3 µM | [6] 24.3 µM | [7] 9.6 µM | [8] 12.6 µM | [9] 33 µM

O=C(Nc1ccc(Cl)cc1)Nc1ccc(Cl)c(Cl)c1
active: [1] 0.138 µM | [3] 0.148 µM | [4] 0.242 µM | [5] 0.47 µM
not listed: [10]
inactive: all other assays above

O=C(O)c1ccccc1C(=O)OCc1ccccc1
not listed: [10]
inactive: all other assays above

Cc1oc2c(NC(=O)c3c(Cl)cccc3Cl)cccc2c1C(C)(C)O
active: [2] 12.3 µM | [4] 10.7 µM | [10] 14.2 µM
inactive: all other assays above

O=c1[nH]sc2ccccc12
active: [1] 7.21 µM | [2] 11.8 µM | [3] 5.92 µM | [4] 6.98 µM | [5] 1.82 µM | [10] 3.23 µM | [6] 20 µM | [7] 31.7 µM | [8] 35.7 µM | [9] 13.7 µM

NCc1cccc(C2CCN(C(=O)c3ccc(C#Cc4ccccc4F)o3)CC2)c1
active: [1] 10.1 µM | [2] 11.8 µM | [3] 11.7 µM | [4] 11 µM | [5] 7.78 µM | [10] 7.77 µM | [6] 29.6 µM | [7] 12.4 µM | [8] 5.34 µM | [9] 12.3 µM

CC(C)(c1cc(Br)c(O)c(Br)c1)c1cc(Br)c(O)c(Br)c1
active: [1] 5.8 µM | [2] 6.42 µM | [3] 7.65 µM | [4] 6.31 µM | [5] 5.94 µM | [10] 5.46 µM | [6] 4.85 µM | [7] 2.53 µM | [8] 5.11 µM | [9] 5.97 µM

Cc1occc1C(=O)Nc1ccc(C(=O)N2CCC(F)(F)/C(=C\C(=O)N3CCC(N4CCCCC4)CC3)c3ccccc32)cc1
not listed: [10]
inactive: all other assays above

O=C1c2ccccc2C(=O)N1CCc1noc(-c2ccc(CN3CCCCCC3)s2)n1
not listed: [4]
inactive: all other assays above

CCCOC(=O)c1cc(O)c(O)c(O)c1
active: [3] 10.8 µM
inactive: all other assays above

c1ccc2n[nH]nc2c1
inactive: all assays above

CCOC(=O)O[C@H](C)OC(=O)c1ccc2c(c1)cc(C(=O)NC1CCN(C(C)C)CC1)n2Cc1cc(-c2ccc(Cl)s2)on1
active: [1] 4.96 µM | [2] 4.35 µM | [3] 6.08 µM | [4] 6.2 µM | [5] 3.74 µM | [6] 9.05 µM | [7] 10.4 µM | [8] 6.24 µM | [9] 6.3 µM

OCCO
not listed: [10]
inactive: all other assays above

O=C(O)Cn1c(=O)n(Cc2ccc(Br)cc2F)c(=O)c2ccc(Cl)cc21
not listed: [10]
inactive: all other assays above

CCCCCc1ccc(N)cc1
active: [7] 22 µM | [8] 24.4 µM
inactive: all other assays above

Cc1ccc(C(C)C)cc1
not listed: [10]
inactive: all other assays above

CCCCCCCCN(C)CCCCCCCC
not listed: [10]
inactive: all other assays above

O=C(OCCCCCCOC(=O)c1ccccc1)c1ccccc1
not listed: [10]
inactive: all other assays above

CCCCCCCCCCCO
active: [1] 30 µM | [3] 32.1 µM
not listed: [10]
inactive: all other assays above

CC1=CC(=O)/C(=C(/C)O)C(=O)O1
not listed: [10]
inactive: all other assays above

CC(=O)N1CCN(c2ccc(OC[C@H]3CO[C@](Cn4ccnc4)(c4ccc(Cl)cc4Cl)O3)cc2)CC1
active: [1] 32.9 µM | [2] 35.4 µM | [3] 36.9 µM | [5] 35.5 µM | [10] 34.2 µM | [6] 30.9 µM | [7] 34.5 µM | [8] 26.6 µM | [9] 33.6 µM

CC(C)(O)c1ccc(CNC(=O)c2cccnc2Oc2ccc3nonc3c2)cc1
inactive: all assays above

CC(C)(C)c1cc(/C=C2\SC(N)=NC2=O)cc(C(C)(C)C)c1O
active: [1] 20 µM | [2] 31 µM | [3] 14.2 µM | [4] 20 µM | [5] 15.6 µM | [10] 20 µM | [7] 9.94 µM | [8] 7.93 µM
inactive: [6] | [9]

O=c1ccc2ccccc2o1
not listed: [10]
inactive: all other assays above

c1ccc(C[n+]2cccc3ccccc32)cc1
not listed: [10]
inactive: all other assays above

C[C@]12CC[C@@H]3c4ccc(O)cc4CC[C@H]3[C@@H]1CCC2=O
inactive: all assays above

CCCCOC(=O)c1ccc(O)cc1
inactive: all assays above

O=C(O)Cc1cc(I)c(Oc2ccc(O)c(I)c2)c(I)c1
active: [1] 20.2 µM | [10] 10.4 µM | [7] 26.8 µM | [8] 25.5 µM
not listed: [4]
inactive: all other assays above

COCC(C)OCC(C)OCC(C)O (stereo not drawn)
not listed: [10]
inactive: all other assays above

CCCCOC(=O)CC(CC(=O)OCCCC)(OC(C)=O)C(=O)OCCCC
inactive: all assays above

C[C@]12CC[C@@H]3c4ccc(O)cc4CC[C@H]3[C@@H]1CC[C@H]2O
active: [5] 15.4 µM
inactive: all other assays above

COc1ccc2cc(S(=O)(=O)N[C@H](CC(=O)N[C@H](Cc3ccc(CN4[C@H](C)CCC[C@@H]4C)cc3)C(=O)N(C)C(C)C)c3ccc4c(c3)OCO4)ccc2c1
inactive: [6] | [9]
active: [1] 27.7 µM | [2] 37.4 µM | [3] 33.3 µM | [4] 31.5 µM | [5] 32.1 µM | [10] 26 µM | [7] 29.3 µM | [8] 31.7 µM

CC[C@H](NC(=O)c1cc(F)ccc1NS(=O)(=O)c1cccc2cccnc12)c1ccccc1
not listed: [10]
inactive: all other assays above

Cc1cccc2ccccc12
not listed: [10]
inactive: all other assays above

O=C(O)c1ccccc1-n1cc(C(=O)O)c(=O)c2cc(Nc3c(F)cc(F)cc3Cl)c(Cl)cc21
not listed: [10]
inactive: all other assays above
